# Laboratory results taken from PubChem BioAssay (NCATS).
# Inconclusive results are not listed. A call without a number means that no potency is given here. Values without a mark were called inactive. Active and inactive are the calls of the source. Calls follow the shape of the dose curve; as a rule, active = well fitted curve in the direction sought with a large enough effect; inconclusive = small, poorly fitted or top-dose-only effect, or another doubt; inactive = no such curve, though single readings can be large; an effect the other way counts as inactive or inconclusive.
# Experiments:
# [1] = biological target: Rap guanine nucleotide exchange factor 3 (Homo sapiens) (UniProt O95398); assay: Confirmatory qHTS for antagonist of cAMP-regulated guanine nucleotide exchange factor 3 (EPAC1) (AID 1645880); also: nearly all actives have a fitted effect of over 55% in size; also: potency is read from the fitted curve at half-maximal effect
# Sequence of Rap guanine nucleotide exchange factor 3 (Homo sapiens) (O95398 whole entry, looked up): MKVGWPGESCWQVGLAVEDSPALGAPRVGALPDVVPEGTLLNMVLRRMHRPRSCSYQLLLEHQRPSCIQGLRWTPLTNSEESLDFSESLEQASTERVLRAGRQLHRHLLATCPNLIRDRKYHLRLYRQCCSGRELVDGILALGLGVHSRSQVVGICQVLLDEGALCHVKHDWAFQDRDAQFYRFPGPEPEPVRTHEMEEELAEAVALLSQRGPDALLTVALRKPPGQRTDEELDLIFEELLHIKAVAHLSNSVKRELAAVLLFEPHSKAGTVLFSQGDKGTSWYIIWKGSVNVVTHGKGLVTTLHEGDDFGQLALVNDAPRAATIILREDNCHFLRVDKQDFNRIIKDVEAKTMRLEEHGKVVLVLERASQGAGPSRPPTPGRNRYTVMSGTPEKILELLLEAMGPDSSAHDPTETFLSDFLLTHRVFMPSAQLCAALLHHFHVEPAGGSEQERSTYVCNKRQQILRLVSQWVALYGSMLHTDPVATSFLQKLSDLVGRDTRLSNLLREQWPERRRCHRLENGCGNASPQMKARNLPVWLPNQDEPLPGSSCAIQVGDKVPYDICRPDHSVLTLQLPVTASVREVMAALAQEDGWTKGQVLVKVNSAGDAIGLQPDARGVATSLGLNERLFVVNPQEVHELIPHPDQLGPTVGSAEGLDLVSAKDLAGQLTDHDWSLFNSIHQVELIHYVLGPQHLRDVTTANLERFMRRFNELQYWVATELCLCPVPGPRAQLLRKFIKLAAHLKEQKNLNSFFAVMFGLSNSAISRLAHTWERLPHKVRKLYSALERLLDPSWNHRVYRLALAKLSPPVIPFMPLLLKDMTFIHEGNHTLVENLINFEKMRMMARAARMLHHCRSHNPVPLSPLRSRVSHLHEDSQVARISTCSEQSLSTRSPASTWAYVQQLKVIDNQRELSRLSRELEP
# Procedure, shortened: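 Nucleotide exchange uses 100 nM EPAC1, 250 nM RAP1B-BODIPY-GDP and 50 uM GDP, with compounds in a concentration-titration series. After 5 min at room temperature, fluorescence (480 nm ex/540 nm em) is read every 5 min for 30 min. Data are normalized to control ATA and DMSO.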
# [2] = biological target: Rap guanine nucleotide exchange factor 3 (Homo sapiens) (UniProt O95398); assay: Confirmatory qHTS for agonist of cAMP-regulated guanine nucleotide exchange factor 3 (EPAC1) (AID 1645881);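 also: EPAC1 catalysed release of BODIPY-GDP from Rap1B seen as fluorescence loss; nearly all actives have a fitted effect of over 75% in size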
# [3] = biological target: Rap guanine nucleotide exchange factor 4 (Homo sapiens) (UniProt Q8WZA2); assay: Confirmatory qHTS for agonist of cAMP-regulated guanine nucleotide exchange factor 4 (EPAC2) (AID 1645884);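 also: nucleotide exchange releases bodipy-GDP from Rap1 and this lowers its fluorescence; nearly all actives have a fitted effect of over 65% in size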
# Sequence of Rap guanine nucleotide exchange factor 4 (Homo sapiens) (Q8WZA2 whole entry, looked up): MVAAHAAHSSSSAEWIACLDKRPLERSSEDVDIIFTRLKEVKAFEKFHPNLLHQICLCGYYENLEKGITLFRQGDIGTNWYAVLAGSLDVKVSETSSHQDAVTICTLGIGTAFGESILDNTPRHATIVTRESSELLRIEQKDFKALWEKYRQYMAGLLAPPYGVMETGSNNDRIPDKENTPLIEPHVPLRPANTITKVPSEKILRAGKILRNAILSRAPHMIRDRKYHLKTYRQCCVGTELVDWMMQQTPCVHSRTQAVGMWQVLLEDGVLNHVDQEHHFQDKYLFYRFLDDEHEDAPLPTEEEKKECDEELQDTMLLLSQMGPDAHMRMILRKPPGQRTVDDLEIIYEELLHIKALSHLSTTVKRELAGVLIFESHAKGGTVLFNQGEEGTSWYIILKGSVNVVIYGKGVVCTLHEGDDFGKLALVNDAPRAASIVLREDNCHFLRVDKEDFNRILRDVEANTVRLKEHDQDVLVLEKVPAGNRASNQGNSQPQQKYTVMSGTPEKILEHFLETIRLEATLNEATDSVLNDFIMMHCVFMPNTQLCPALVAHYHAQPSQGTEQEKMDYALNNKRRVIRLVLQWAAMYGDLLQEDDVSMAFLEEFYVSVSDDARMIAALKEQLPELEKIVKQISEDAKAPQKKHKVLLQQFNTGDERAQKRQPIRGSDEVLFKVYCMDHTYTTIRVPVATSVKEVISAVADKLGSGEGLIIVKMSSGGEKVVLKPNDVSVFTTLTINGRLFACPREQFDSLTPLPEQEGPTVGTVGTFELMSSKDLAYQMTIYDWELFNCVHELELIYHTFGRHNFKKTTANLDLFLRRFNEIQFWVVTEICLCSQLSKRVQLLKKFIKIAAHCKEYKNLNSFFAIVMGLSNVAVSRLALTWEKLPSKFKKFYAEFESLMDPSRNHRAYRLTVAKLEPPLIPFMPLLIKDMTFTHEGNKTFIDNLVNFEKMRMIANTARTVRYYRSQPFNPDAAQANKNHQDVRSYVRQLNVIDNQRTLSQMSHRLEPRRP
# [4] = biological target: Rap guanine nucleotide exchange factor 4 (Homo sapiens) (UniProt Q8WZA2); assay: Confirmatory qHTS for antagonist of cAMP-regulated guanine nucleotide exchange factor 4 (EPAC2) (AID 1645885); also: nearly all actives have a fitted effect of over 25% in size; also: potency is read from the fitted curve at half-maximal effect
# [5] = biological target: Rap guanine nucleotide exchange factor 3 (Homo sapiens) (UniProt O95398); assay: Counterscreen qHTS for antagonist of cAMP-regulated guanine nucleotide exchange factor 3 (EPAC1) (AID 1645888);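 also: fluorescence loss as bound BODIPY-GDP is released from Rap1B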
# Procedure, shortened: (§1)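 Measured: fluorescence of BODIPY-GDP bound to Rap1B, which falls as exchange proceeds. Conditions include 50 uM competing GDP, 5 and 30 min reads, and a later cAMP challenge for antagonist detection.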
# [6] = biological target: Rap guanine nucleotide exchange factor 3 (Homo sapiens) (UniProt O95398); assay: Counterscreen qHTS for agonist of cAMP-regulated guanine nucleotide exchange factor 3 (EPAC1) (AID 1645889); also: nearly all actives have a fitted effect of over 40% in size
# Procedure, shortened: as §1
SMILES,Potency [1],Potency [2],activation [3],Potency [4],"activity change, negative = inhibition [5]",activation [6],Potency [3],Potency [5],Potency [6],outcome [4]
Cc1ccc(S(=O)(=O)Nc2ccccc2N2CCCCC2)cc1,inactive,inactive,"1.85% [at 17.1 µM, percent relative to cAMP agonist control]",inactive,-22.5% [at 30.8 µM],18.9% [at 30.8 µM],,,,
C=CCOc1ccc(/C=C2\SC(=S)N(NS(=O)(=O)c3ccc(C)cc3)C2=O)cc1,21.3 µM (active),inactive,,inactive,,,inactive,inactive,inactive,
CC(C)CCNC1c2ccccc2C(=O)N1Cc1ccccc1 (configuration not stated),inactive,inactive,"11.2% [at 17.1 µM, percent relative to cAMP agonist control]",inactive,-10.7% [at 30.8 µM],2.24% [at 30.8 µM],,,,
CCCC(=O)N1c2nc(C(C)C)nn2C2(CCCCC2)[C@@H]2CCCC[C@@H]21,inactive,inactive,,inactive,,,inactive,inactive,inactive,
CCCCCC1CCC(c2ccc(C(N)=O)cc2)CC1 (configuration not stated),inactive,inactive,,inactive,,,inactive,inactive,inactive,
CC(C)OC(=O)NC(c1ccccc1)C(Cl)(Cl)Cl (configuration not stated),inactive,inactive,"4.21% [at 17.1 µM, percent relative to cAMP agonist control]",inactive,-2.25% [at 30.8 µM],7.19% [at 30.8 µM],,,,
O=C(O)CCc1ccc(-c2ccccc2)n1-c1cccc(Br)c1,inactive,inactive,,,,,inactive,inactive,inactive,inactive; activator; fitted 0.0054 uM [at 12.7 µM]
Cc1[nH]c2ccccc2c1C(C[N+](=O)[O-])c1cccs1 (configuration not stated),inactive,inactive,"5.2% [at 17.1 µM, percent relative to cAMP agonist control]",inactive,-10.6% [at 30.8 µM],46.2% [at 30.8 µM],,,,
c1ccc(-c2nnc3sc(CN4CCC5(CC4)OCCO5)cn23)cc1,inactive,inactive,,inactive,,,inactive,inactive,inactive,
COC(=O)c1cc2occc2n1Cc1ccc(F)cc1Cl,inactive,inactive,,inactive,,,inactive,inactive,inactive,
COC(=O)c1ccc(NC(=O)CCOc2ccccc2)cc1,inactive,inactive,,inactive,,,inactive,inactive,inactive,
C/C(=C\c1ccco1)CN1CCN(Cc2ccc(C)o2)C(CCO)C1 (configuration not stated),inactive,inactive,,inactive,,,inactive,inactive,inactive,
O=[N+]([O-])c1cc(-c2ccccc2)cc([N+](=O)[O-])c1O,75.7 µM (active),inactive,,42.6 µM (active),,,inactive,inactive,inactive,
Cn1cc([C@]2(O)C(=O)Nc3ccccc32)c2ccccc21,inactive,inactive,"0.506% [at 17.1 µM, percent relative to cAMP agonist control]",inactive,-2.77% [at 30.8 µM],2.4% [at 30.8 µM],,,,
Cc1cccc(NC(=O)c2c(NC(=O)C(F)(F)F)sc3c2CCCCC3)c1,42.6 µM (active),inactive,,inactive,,,inactive,inactive,inactive,
CCC1CCCCN1CCCNC(=O)c1ccc(CS(=O)(=O)Cc2ccccc2F)o1 (configuration not stated),inactive,inactive,,inactive,,,inactive,inactive,inactive,
CC1CCc2c(sc(NC(=O)Cc3ccccc3)c2C(=O)Nc2ccc(Cl)cc2)C1 (configuration not stated),inactive,inactive,,inactive,,,inactive,inactive,inactive,
